Measurements taken from PubChem BioAssay AID2704 (Broad Institute, 2010).
The source made the active and inactive calls.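 Rule for the calls: active = a dose-dependent loss of polyadenylated product, with a fitted EC50, the dose giving half the full effect; inactive = no dose-dependent effect seen.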

Assay: inhibitors of in vitro mRNA polyadenylation, dose response, orthogonal assay for polyadenylation inhibitor project, cell lysate, S. cerevisiae extracts, radioactive, gel readout (AID 2704)
Conditions: S. cerevisiae extract, GAL7 RNA polyadenylation

Structure (SMILES) | EC50
COc1cc(/C=C2/CC/C(=C/c3ccc(O)c(OC)c3)C2=O)ccc1O | 400 µM (active)
N#C/C(=C/c1ccc([N+](=O)[O-])o1)c1nc2ccccc2[nH]1 | 1100 µM (active)
CCOc1cc(/C=C2\N=C(SC(C)C(N)=O)N(c3ccc(OC(F)F)cc3)C2=O)ccc1O (stereo unspecified) | 410 µM (active)
Cc1ccc2nc(/C(C#N)=C/c3ccc([N+](=O)[O-])o3)[nH]c2c1 | 700 µM (active)
Cc1ccc(-c2nn3c(C)nnc3s2)cc1NC(=O)CSc1ccc(Cl)cc1 | 900 µM (active)
N#CC1(C#N)C2=C(CCCC2)NC(c2ccccc2)C1(C#N)C#N (stereo unspecified) | 280 µM (active)
